Assay [1] is described as follows: qHTS assay to identify small molecule antagonists of the sonic hedgehog signaling (Shh) pathway (AID 1259369). Also: nearly all actives have a fitted effect of over 45% in size. Also: potency is read from the fitted curve at half-maximal effect. The method, boiled down:
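NIH/3T3 stable Gli1-Luc clone, 2,000 cells/well, 4hr settle; cpd + conditioned medium 24hr; Luc reagent 30min RT; luminescence.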
(Quantitative high-throughput screening tests each substance at several concentrations.)

For assay [2], the target named is Estrogen receptor beta (Homo sapiens) (UniProt Q92731). Briefly: qHTS assay to identify small molecule agonists of the estrogen receptor beta (ER-beta) signaling pathway (AID 1259377; active = well fitted activation curve with a large enough effect in the signal ratio in the repeat runs, not every such curve was filed as active; the % refers to the signal ratio). A digest of the protocol:
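Measured by fluorescence intensity from a B/G FRET beta-lactamase substrate (2 h, room temperature) in ER-beta-UAS-bla HEK293T cells treated with DMSO-dissolved compounds for 16 hr at 37C and 5% CO2.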

Assay [3] has the same target. Briefly: qHTS assay to identify small molecule antagonists of the estrogen receptor beta (ER-beta) signaling pathway (AID 1259378; active = well fitted inhibition curve with a large enough effect in the signal ratio in the repeat runs, not every such curve was filed as active; the % refers to the signal ratio; also: potency is read from the fitted curve at half-maximal effect). A digest of the protocol:
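ER-beta-UAS-bla HEK293T cells in 2% charcoal-stripped FBS medium treated with compound plus 1nM final 17-beta-estradiol for 16 hr at 37C. Beta-lactamase reporter read by FRET substrate fluorescence after 2 hours at room temperature.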

The nature of assay [4]: qHTS assay to identify small molecule agonists of the androgen receptor (AR) signaling pathway in the presence of an antagonist - cell viability counter screen (AID 1259379; active = well fitted curve in the direction sought with a large enough effect in the repeat runs; an effect the other way counts as inactive or inconclusive;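 also: MDA-kb2 human breast cancer cells carrying an MMTV luciferase reporter; series mostly up to about 92 µM; nearly all actives have a fitted effect of over 25% in size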). The method, boiled down: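 MDA-kb2 viability measured by CellTiter-Fluor fluorescence in the same wells as the luciferase signal; nilutamide 3.0uM final; 15-point compound titration; 16 hr at 37C.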

A short description of assay [5]: qHTS assay to identify small molecule agonists of the estrogen receptor beta (ER-beta) signaling pathway - cell viability counter screen (AID 1259380; active = well fitted curve in the direction sought with a large enough effect in the repeat runs; an effect the other way counts as inactive or inconclusive; also: nearly all actives have a fitted effect of over 30% in size; also: potency is read from the fitted curve at half-maximal effect). A digest of the protocol: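 Measured: luminescence from CellTiter-Glo after 30 min at room temperature, added to wells already read for the LiveBLAzer FRET reporter (2 hr substrate); ER-beta-UAS-bla HEK293T cells had 16 hr compound treatment at 37C, 5% CO2.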

A short description of assay [6]: qHTS assay to identify small molecule antagonists of the estrogen receptor beta (ER-beta) signaling pathway - cell viability counter screen (AID 1259382; active = well fitted curve in the direction sought with a large enough effect in the repeat runs; an effect the other way counts as inactive or inconclusive; also: series mostly up to about 92 µM; nearly all actives have a fitted effect of over 55% in size). The method, boiled down: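 Readout: luminescence, CellTiter-Glo, same wells as bla assay. System: ER-beta-UAS-bla GripTite HEK293T, 2% charcoal-stripped FBS. Exposure: compounds plus 1nM 17-beta-estradiol, 16 hr, 37C.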

The target of assay [7] is Estrogen receptor (Homo sapiens) (UniProt P03372). Description: qHTS assay to identify small molecule agonists of the estrogen receptor alpha (ER-alpha) signaling pathway in the presence of an antagonist (AID 1259383). Also: top concentration of the series differs between compounds; nearly all actives have a fitted effect of over 15% in size. A digest of the protocol:
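Quantitative HTS confirmation: compounds titrated at 15 concentrations onto estrogen-deprived VM7Luc4E2 cells carrying a four-ERE luciferase construct, with ICI-182,780 present at 10.0nM final. Signal is luminescence after 22hr exposure.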

Assay [8] in a line: qHTS assay to identify small molecule agonists or antagonists of the thyroid stimulating hormone receptor (TSHR) signaling pathway - wild type cell line counter screen (AID 1259384). The method, boiled down: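 Wild-type Hek293 cells, 800/well, 18 h at 37C, then compound with Ro20-1724 for 30 min RT. cAMP by HTRF (cAMP-d2/anti-cAMP cryptate), 1 h RT, fluorescence read. 15 concentrations, triplicates.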

Assay [9] addresses Thyrotropin receptor (Homo sapiens) (UniProt P16473). Description: qHTS assay to identify small molecule antagonists of the thyroid stimulating hormone receptor (TSHR) signaling pathway (AID 1259385). Also: nearly all actives have a fitted effect of over 20% in size. Also: potency is read from the fitted curve at half-maximal effect. A digest of the protocol:
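TSHR-HEK293 cells (800/well) plated 18 h, then compounds with Ro20-1724 and TSH at 1.5 ng/mL final, 30 min at room temperature. cAMP quantified by HTRF (cAMP-d2/anti-cAMP-cryptate, 1 h); 15 concentrations in triplicate.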

Assay [10] addresses Androgen receptor (Homo sapiens) (UniProt P10275). Briefly: qHTS assay to identify small molecule agonists of the androgen receptor (AR) signaling pathway in the presence of an antagonist (AID 1259381). Also: nearly all actives have a fitted effect of over 15% in size. The method, boiled down:
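Luminescent ONE-Glo read, 30min at room temperature, follows 16hr compound exposure (15 concentrations) of MDA-kb2 cells at 37C, 0% CO2, with nilutamide added at 3.0uM final.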

Results filed as inconclusive are left out. Active and inactive are the calls of the source. Unless noted, calls follow the shape of the full dose curve.

Thyrotropin receptor (Homo sapiens), sequence (P16473 whole entry, looked up): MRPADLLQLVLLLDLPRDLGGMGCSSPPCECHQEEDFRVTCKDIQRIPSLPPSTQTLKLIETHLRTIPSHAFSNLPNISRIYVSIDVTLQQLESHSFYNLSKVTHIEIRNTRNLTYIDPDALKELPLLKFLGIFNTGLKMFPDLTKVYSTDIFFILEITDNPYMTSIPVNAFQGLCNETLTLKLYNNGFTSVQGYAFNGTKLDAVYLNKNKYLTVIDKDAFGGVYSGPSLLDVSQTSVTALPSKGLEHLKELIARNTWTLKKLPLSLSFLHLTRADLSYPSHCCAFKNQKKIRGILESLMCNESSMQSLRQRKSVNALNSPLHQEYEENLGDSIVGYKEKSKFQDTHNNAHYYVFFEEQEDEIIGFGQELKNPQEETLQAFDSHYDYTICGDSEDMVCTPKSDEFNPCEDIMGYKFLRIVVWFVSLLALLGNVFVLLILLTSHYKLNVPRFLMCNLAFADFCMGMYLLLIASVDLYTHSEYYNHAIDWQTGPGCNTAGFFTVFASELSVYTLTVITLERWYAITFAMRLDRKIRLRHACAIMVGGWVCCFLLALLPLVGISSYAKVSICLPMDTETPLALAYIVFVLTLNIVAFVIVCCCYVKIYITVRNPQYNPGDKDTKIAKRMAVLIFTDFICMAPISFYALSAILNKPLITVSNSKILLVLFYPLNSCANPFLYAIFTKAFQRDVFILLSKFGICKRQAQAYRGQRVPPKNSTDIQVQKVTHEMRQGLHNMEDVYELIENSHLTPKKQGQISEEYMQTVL
Estrogen receptor beta (Homo sapiens), sequence (Q92731 whole entry, looked up): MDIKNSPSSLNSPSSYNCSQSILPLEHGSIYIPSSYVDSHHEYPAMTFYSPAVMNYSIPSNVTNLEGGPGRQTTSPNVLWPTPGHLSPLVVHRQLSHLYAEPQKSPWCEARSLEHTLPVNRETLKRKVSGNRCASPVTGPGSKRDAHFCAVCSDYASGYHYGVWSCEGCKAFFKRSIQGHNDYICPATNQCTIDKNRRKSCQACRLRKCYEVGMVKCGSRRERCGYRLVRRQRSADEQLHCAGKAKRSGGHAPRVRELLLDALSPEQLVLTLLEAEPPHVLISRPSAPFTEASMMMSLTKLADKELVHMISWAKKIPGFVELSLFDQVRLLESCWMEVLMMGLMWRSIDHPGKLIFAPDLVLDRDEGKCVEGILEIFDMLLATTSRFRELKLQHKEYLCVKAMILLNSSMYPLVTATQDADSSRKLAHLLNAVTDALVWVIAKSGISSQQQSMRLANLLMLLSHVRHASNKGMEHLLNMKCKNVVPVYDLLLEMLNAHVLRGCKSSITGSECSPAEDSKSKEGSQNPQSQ
Estrogen receptor (Homo sapiens), sequence (P03372 whole entry, looked up): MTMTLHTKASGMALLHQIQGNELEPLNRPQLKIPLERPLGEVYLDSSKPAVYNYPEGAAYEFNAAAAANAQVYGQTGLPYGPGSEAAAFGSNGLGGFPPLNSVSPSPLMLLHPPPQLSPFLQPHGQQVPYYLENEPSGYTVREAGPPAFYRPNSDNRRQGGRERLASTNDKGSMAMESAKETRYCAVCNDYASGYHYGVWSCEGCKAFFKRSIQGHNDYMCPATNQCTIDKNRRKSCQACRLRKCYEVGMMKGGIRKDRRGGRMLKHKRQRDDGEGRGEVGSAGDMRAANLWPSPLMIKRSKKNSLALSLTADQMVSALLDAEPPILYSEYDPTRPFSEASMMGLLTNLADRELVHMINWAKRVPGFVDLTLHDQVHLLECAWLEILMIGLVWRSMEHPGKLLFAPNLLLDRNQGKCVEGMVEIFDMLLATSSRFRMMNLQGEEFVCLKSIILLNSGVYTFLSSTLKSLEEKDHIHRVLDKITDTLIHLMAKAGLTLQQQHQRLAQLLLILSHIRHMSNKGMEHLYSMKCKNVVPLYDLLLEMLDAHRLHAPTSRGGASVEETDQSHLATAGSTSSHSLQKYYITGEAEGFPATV
Androgen receptor (Homo sapiens), sequence (P10275 whole entry, looked up): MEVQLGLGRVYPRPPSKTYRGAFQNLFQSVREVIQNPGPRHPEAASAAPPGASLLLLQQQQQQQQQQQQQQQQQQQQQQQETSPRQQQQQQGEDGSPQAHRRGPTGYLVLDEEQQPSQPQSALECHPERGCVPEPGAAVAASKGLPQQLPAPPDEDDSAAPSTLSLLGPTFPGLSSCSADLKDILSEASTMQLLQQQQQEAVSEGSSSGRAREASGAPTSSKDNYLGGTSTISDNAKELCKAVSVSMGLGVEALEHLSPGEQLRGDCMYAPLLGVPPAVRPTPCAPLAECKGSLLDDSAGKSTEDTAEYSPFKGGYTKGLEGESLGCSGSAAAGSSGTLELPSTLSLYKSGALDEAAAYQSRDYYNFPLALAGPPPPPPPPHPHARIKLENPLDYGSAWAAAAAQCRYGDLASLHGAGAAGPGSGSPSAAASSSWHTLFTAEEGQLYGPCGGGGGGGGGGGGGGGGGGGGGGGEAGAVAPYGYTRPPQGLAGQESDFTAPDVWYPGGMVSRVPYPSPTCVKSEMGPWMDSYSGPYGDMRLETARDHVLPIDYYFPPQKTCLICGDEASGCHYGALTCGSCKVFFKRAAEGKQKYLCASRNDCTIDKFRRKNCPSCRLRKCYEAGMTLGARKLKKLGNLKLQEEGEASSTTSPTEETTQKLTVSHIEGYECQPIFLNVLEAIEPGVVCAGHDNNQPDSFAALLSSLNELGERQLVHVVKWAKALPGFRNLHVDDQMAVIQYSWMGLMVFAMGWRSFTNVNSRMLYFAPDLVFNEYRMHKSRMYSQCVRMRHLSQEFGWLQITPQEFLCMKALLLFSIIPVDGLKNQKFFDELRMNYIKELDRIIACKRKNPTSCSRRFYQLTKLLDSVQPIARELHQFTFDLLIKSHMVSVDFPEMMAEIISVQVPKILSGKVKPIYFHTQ

As to `O=c1[nH]c2ccc(Cl)cc2o1`, the Potency entry in assay [1], in [2], in assay [3], in assay [4], in assay [5] and in assay [6] was “inactive” each time. Further, the Potency result in assay [7] and in assay [9] was “inactive” in each case. In assay [8], the result was inactive.
Regarding `Cc1cc2c(OCC(CNC(C)(C)C)OC(=O)c3ccccc3)cccc2[nH]1` (stereo unspecified), the Potency in assay [1] was 8.41 µM (active). Also, the Potency entry in assay [2], in [3], in assay [5], in assay [6], in assay [7] and in [9] was “inactive” each time. Also, the compound was called inactive in [8].
On to `CO/N=C(/C(=O)N[C@@H]1C(=O)N2C(C(=O)O)=C(COC(N)=O)CS[C@H]12)c1ccco1`, for which the Potency result in assay [1], in assay [2], in assay [3], in assay [4], in assay [5] and in assay [6] was “inactive” in each case. In assay [9], the Potency entry is “inactive”. Moreover, in assay [8], the compound was called inactive.
Regarding `CCC(OCCCOC)OC(C)=O` (stereo unspecified), the Potency entry in assay [1], in [2], in assay [3], in [4], in assay [5] and in [6] was “inactive” each time. In assay [9], the Potency entry was “inactive”. In assay [8], the compound was called inactive.
Consider `CC=C(Cl)Cl`, for which the Potency result in assay [1], in assay [2], in assay [3], in assay [4], in assay [5] and in assay [6] was “inactive” each time. The Potency result in assay [7] and in [9] was “inactive” in each case. For the same compound, the compound was classed as inactive in assay [8].
Consider `COc1ccc(OC(=O)N(CC(=O)O)Cc2ccc(OCCc3nc(-c4ccccc4)oc3C)cc2)cc1`, for which the Potency result in assay [1], in assay [4], in assay [6], in assay [7] and in assay [9] was “inactive” in each case. Also, the Potency is 23.7 µM (active) in [3] and 16.8 µM (active) in assay [5]. Moreover, in assay [8], the call was inactive.
Turning to `CC(C)=CCC1C(=O)N(c2ccccc2)N(c2ccccc2)C1=O`, the Potency entry in [1], in [2], in [4], in assay [5], in assay [6] and in assay [7] was “inactive” in each case. For the same compound, the Potency result in assay [9] is “inactive”. The result in [8] was inactive.
Take `Brc1cc(Br)c(Oc2cc(Br)c(Br)cc2Br)cc1Br`: the Potency result in [1], in assay [3], in [4], in assay [7] and in assay [9] was “inactive” each time. For the same compound, the Potency in assay [5] was 29.9 µM (active). In assay [8], the outcome was inactive.
With `CN1C[C@H](C(=O)N[C@]2(C)O[C@@]3(O)[C@@H]4CCCN4C(=O)[C@H](Cc4ccccc4)N3C2=O)C[C@@H]2c3cccc4[nH]cc(c34)C[C@H]21`, the Potency entry in assay [1], in [2] and in assay [7] was “inactive” in each case. Further, in assay [8], the result was inactive. In addition, the Potency in assay [9] is 11.9 µM (active).
Take `NCCNCCO`: the Potency result in [1], in assay [3], in [4], in [5], in assay [6] and in [7] was “inactive” throughout. The Potency entry in assay [9] was “inactive”. Further, the compound was called inactive in assay [8].
Turning to `OC[C@H]1O[C@@H](n2cnc3c(=S)nc[nH]c32)[C@H](O)[C@@H]1O`, the Potency entry in assay [1], in [2], in assay [4], in [7] and in assay [9] was “inactive” each time. Also, the Potency in [5] is 2.11 µM (active). Besides, the result in [8] was inactive.
As to `CCCCCC[C@@H](O)C/C=C\CCCCCCCC(=O)O`, the Potency result in assay [1], in assay [2] and in [4] was “inactive” each time. For the same compound, the outcome in [8] was inactive.
Turning to `CCCCN(CCN(CCCC)C(=O)N1CCOCC1)C(=O)N1CCOCC1`, in [1], the Potency is 13.3 µM (active). The Potency result in [2], in [4], in assay [5], in [10], in assay [6] and in assay [7] was “inactive” in each case. Besides, in [8], the call was inactive.
As to `O=C=Nc1cccc(C(F)(F)F)c1`, the Potency entry in assay [1], in [2], in [4], in assay [10], in [6] and in assay [7] was “inactive” throughout. For the same compound, the Potency entry in assay [9] was “inactive”. Further, the Potency in assay [5] is 30.4 µM (active). Besides, in assay [8], the result was inactive.

For the origin of these results see PubChem BioAssay (Tox21).
